Results filed as inconclusive are left out. The source made the active and inactive calls. The calls were made as follows: active = hit-call score of the fitted dose curve at least 0.9, where 1 is the maximum; inconclusive = response in the unintended direction; inactive = score below 0.9.

Sequence of sheep Cyclooxygenase-2 (Cox2), PTGS2 (gene 443460) (P79208 whole entry, looked up): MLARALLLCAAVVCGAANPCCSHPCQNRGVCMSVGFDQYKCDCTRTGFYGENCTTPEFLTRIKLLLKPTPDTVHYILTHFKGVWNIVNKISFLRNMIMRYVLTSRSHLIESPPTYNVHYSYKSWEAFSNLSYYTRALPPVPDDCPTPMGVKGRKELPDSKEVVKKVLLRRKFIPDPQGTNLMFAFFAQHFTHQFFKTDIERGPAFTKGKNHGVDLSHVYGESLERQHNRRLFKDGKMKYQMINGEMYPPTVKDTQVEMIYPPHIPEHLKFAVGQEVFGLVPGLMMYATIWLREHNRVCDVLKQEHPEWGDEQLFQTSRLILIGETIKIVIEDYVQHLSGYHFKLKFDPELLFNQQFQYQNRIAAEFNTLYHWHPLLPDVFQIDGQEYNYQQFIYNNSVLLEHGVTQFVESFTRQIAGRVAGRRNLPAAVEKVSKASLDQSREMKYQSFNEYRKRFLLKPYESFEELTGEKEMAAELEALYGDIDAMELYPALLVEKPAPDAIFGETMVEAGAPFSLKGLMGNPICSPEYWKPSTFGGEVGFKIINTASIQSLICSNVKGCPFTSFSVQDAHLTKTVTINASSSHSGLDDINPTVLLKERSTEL

This assay addresses sheep Cyclooxygenase-2 (Cox2), PTGS2 (gene 443460) (UniProt P79208). As to the kind of experiment: NVS_ENZ_oCOX2: NovaScreen (NVS) Enzymatic Assay for sheep Cyclooxygenase-2 (Cox2) (AID 2283231). On the procedure: NVS_ENZ_oCOX2 is a biochemical, single-readout assay that uses extracted gene-proteins from Ovine placenta in a tissue-based cell-free assay. Measurements were taken 0.66 hour after chemical dosing in a 96-well plate.NVS_ENZ_oCOX2 is one of one assay component(s) measured or calculated from the NVS_ENZ_oCOX2 assay. It is designed to make measurements of enzyme activity, a form of enzyme reporter, as detected with absorbance signals by Colorimetric technology.Data from the assay component NVS_ENZ_oCOX2 was analyzed into 1 assay endpoint. This assay endpoint, NVS_ENZ_oCOX2, was analyzed in the positive analysis fitting direction relative to DMSO as the negative control and baseline of activity. Using a type of enzyme reporter, loss-of-signal activity can be used to understand changes in the enzymatic activity as they relate to the gene PTGS2. Furthermore, this assay endpoint can be referred to as a primary readout, because this assay has produced multiple assay endpoints where this one serves a enzymatic activity function. To generalize the intended target to other relatable targets, this assay endpoint is annotated to the oxidoreductase intended target family, where the subfamily is cyclooxygenase.
Binding assays used specific radioligands (tritiated, iodinated) with non-radioactive competitive displacement ligands in agonist or antagonist protocols (as indicated) and various reference compounds and inhibitors to titrate specific binding to receptors and transporters. Most enzyme assays (CYPs, kinases, phosphatases, proteases, HDACs) used recombinant protein and specific substrates (fluorescence mostly, some colorimetric and radioactive) and inhibitors, followed by a biochemical separation of substrate and product. All assays for the biochemical HTS were initially run in duplicate at a single concentration (10 uM for CYP450 assays and 25 uM for all others). Assay-chemical combinations meeting a pre-defined threshold (e.g., 30% inhibition and other criteria defined below) were then run in singleton concentration-response format with maximum concentration of 20 uM for CYPs and 50 uM for all others. Each assay was run with positive and negative controls, and concurrent controls on every plate. The follow-up (secondary) screen tested active chemical-pairs in concentration series, as well as a few additional assays not tested in the primary screen, some selected negative inactives, and several cases re-run in the concentration series for confirmatory purposes.
Consider `CC[C@H](C)C(=O)O[C@H]1C[C@@H](C)C=C2C=C[C@H](C)[C@H](CC[C@@H]3C[C@@H](O)CC(=O)O3)[C@H]21`, for which the AC50 (as a rule, the concentration giving half of the maximal activity seen) is 8.83 µM (active).

Turning to `COc1ccc(-n2nc(C(F)F)cc2-c2ccc(S(C)=O)cc2)cc1` (stereo unspecified), the AC50 is 0.478 µM (active). Turning to `O=C(OC[C@H]1O[C@@H](OC(=O)c2cc(O)c(O)c(OC(=O)c3cc(O)c(O)c(O)c3)c2)[C@H](OC(=O)c2cc(O)c(O)c(OC(=O)c3cc(O)c(O)c(O)c3)c2)[C@@H](OC(=O)c2cc(O)c(O)c(OC(=O)c3cc(O)c(O)c(O)c3)c2)[C@@H]1OC(=O)c1cc(O)c(O)c(OC(=O)c2cc(O)c(O)c(O)c2)c1)c1cc(O)c(O)c(OC(=O)c2cc(O)c(O)c(O)c2)c1`, the AC50 is 2.87 µM (active). Same read-out and setting: under `CCOc1cccc(-n2cc(C(=O)N3CCN(c4cc(C(=O)O)c5ccccc5c4)CC3)nc2-c2ccc(C)cc2)c1` stands 6.87 µM (active); under `CC(C)c1cccc(C(C)C)c1N1C(=O)c2ccc(O)cc2C1=O`, 4.32 µM (active). `Cc1ccc(C)c(O)c1`: the compound was called inactive. For `CC(=O)c1ccc2c(c1)[C@H](NC(=O)c1ccc(F)cc1)[C@@H](O)C(C)(C)O2`, the AC50 is 11.3 µM (active).

On to `CC(C)=CCC/C(C)=C\CO`, for which the AC50 is 4.26 µM (active). `CCOC(=O)c1ccc(C2CCC(NC[C@H](O)COc3ccc(O)c(NS(C)(=O)=O)c3)CC2)cc1` (stereo partly specified): the AC50 was 8.48 µM (active). Same read-out and setting: under `C[C@](N)(Cc1ccc(O)c(O)c1)C(=O)O` stands 6.83 µM (active); under `CCCCCCc1ccc(O)cc1O`, 11 µM (active).

These data come from PubChem BioAssay (EPA / NIEHS).
